# Results published in the supplement of paper PMC6607015.
# Structures can show the parent of a compound that is named as a salt.
# System: A431
# Experiment: whole-cell filipin (free cholesterol) integrated intensity, Z-score; higher = more cholesterol staining
# Conditions: compound concentration in added solution (µM; 5 µl added to 20 µl cells): 10; 18 h
# How it was run: (§1)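 HeLa MZ or A431 cells (3,500/well in 20 µl) were seeded onto 5 µl of 10 µM compound solution in duplicate 384-well imaging plates, incubated 18 h, then fixed in 4% PFA. Cells were stained with 6C4 anti-LBPA antibody, filipin, propidium iodide and CellTracker green, and four 20× images were taken per well. MetaXpress segmentation gave per-cell integrated LBPA or filipin intensity, either whole-cell or within LBPA endosomes. Values are Z-scores normalised in AcuityXpress.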
row,SMILES,whole-cell filipin (z-score)
1,Cc1onc(-c2c(F)cccc2Cl)c1C(=O)N[C@@H]1C(=O)N2[C@@H]1SC(C)(C)[C@@H]2C(=O)O [Flucloxacillin sodium],-0.112
2,CC1(C)S[C@@H]2[C@H](NC(=O)Cc3ccccc3)C(=O)N2[C@H]1C(=O)O [Benzylpenicillin sodium],-0.101
3,COc1ccc2c(c1)C(=O)N(CCc1ccc(S(=O)(=O)NC(=O)NC3CCCCC3)cc1)C(=O)C2(C)C [Gliquidone],-0.152
4,CCCCC[C@H](O)/C=C/[C@@H]1[C@@H](C/C=C\CCCC(=O)O)[C@@H](O)C[C@H]1O [Dinoprost trometamol],-0.632
5,CCN(Cc1ccncc1)C(=O)C(CO)c1ccccc1 (configuration not stated) [Tropicamide],-0.78
6,"CCN(CC)CCOc1ccc(C(=C(Cl)c2ccccc2)c2ccccc2)cc1 [Clomiphene citrate (Z,E)]",0.0851
7,CC(=O)c1ccc2c(c1)N(CCCN(C)C)c1ccccc1S2 [Acetopromazine maleate salt],0.736
8,Cn1c(=O)c2c(ncn2CC(O)CO)n(C)c1=O (configuration not stated) [Diprophylline],-0.617

# System: HeLa MZ
# Experiment: as above
# Conditions: compound concentration in added solution (µM; 5 µl added to 20 µl cells): 10; 18 h
# How it was run: as §1
row,SMILES,whole-cell filipin (z-score)
1,O=c1cc(-c2ccc(O)c(O)c2)oc2cc(O)cc(O)c12 [Luteolin],-0.0366
2,CC(C)(O/N=C(\C(=O)N[C@@H]1C(=O)N2C(C(=O)[O-])=C(C[n+]3ccccc3)CS[C@H]12)c1csc(N)n1)C(=O)O [Ceftazidime pentahydrate],-0.099
3,CC(=O)OCC(=O)[C@@]1(OC(C)=O)[C@@H](C)C[C@H]2[C@@H]3C[C@H](F)C4=CC(=O)C=C[C@]4(C)[C@@]3(F)[C@@H](O)C[C@@]21C [Diflorasone Diacetate],-0.816
4,CN(C)CCn1nnnc1SCC1=C(C(=O)O)N2C(=O)[C@@H](NC(=O)Cc3csc(N)n3)[C@H]2SC1 [Cefotiam hydrochloride],-1.09
5,CCCOc1ccc(C(=O)OCCN(CC)CC)cc1N [Proparacaine hydrochloride],-0.271
6,COc1ccc(NS(=O)(=O)c2ccc(N)cc2)nn1 [Sulfamethoxypyridazine],-0.237
7,CCC(=O)O[C@]1(C(=O)SCF)[C@H](C)C[C@H]2[C@@H]3C[C@H](F)C4=CC(=O)C=C[C@]4(C)[C@@]3(F)[C@@H](O)C[C@@]21C [Fluticasone propionate],-0.0272
8,O=C(O)CCNC(=O)c1ccc(/N=N/c2ccc(O)c(C(=O)O)c2)cc1 [Balsalazide Sodium],0.475
9,CC(C)(C)NC[C@H](O)c1ccc(O)c(CO)c1 [Levalbuterol hydrochloride],-0.774
10,NC(CO)C(=O)NNCc1ccc(O)c(O)c1O (configuration not stated) [Benserazide hydrochloride],-0.254
11,Cc1ccc(NC(=O)c2ccc(CN3CCN(C)CC3)cc2)cc1Nc1nccc(-c2cccnc2)n1 [Imatinib],3.48
12,Cc1cc2c(cc1S(N)(=O)=O)S(=O)(=O)CCC2 [Meticrane],-0.699
13,O=C1O[C@H]([C@@H](O)CO)C(O)=C1O [Ascorbic acid],0.278
14,N=C(N)NCC1COC2(CCCCC2)O1 (configuration not stated) [Guanadrel sulfate],-0.401
15,CC[N+](C)(CC)CCOC(=O)C1c2ccccc2Oc2ccccc21 [Methantheline bromide],-0.214
16,CO/N=C(\C(=O)N[C@@H]1C(=O)N2C(C(=O)O)=C(COC(N)=O)CS[C@H]12)c1ccco1 [Cefuroxime sodium salt],0.0343
17,O=C(OCC(O)CO)c1ccccc1Nc1ccnc2cc(Cl)ccc12 (configuration not stated) [Glafenine hydrochloride],-1.18
18,C[C@@H]1NC(=O)NC1=O [Methylhydantoin-5-(L)],-0.142
19,CC1(C)O[C@@H]2C[C@H]3[C@@H]4C[C@H](F)C5=CC(=O)CC[C@]5(C)[C@H]4[C@@H](O)C[C@]3(C)[C@]2(C(=O)CO)O1 [Flurandrenolide],0.429
20,C/C(=C(\CCOP(=O)(O)O)SC(=O)c1ccccc1)N(C=O)Cc1cnc(C)nc1N [Benfotiamine],-0.157
21,CN1CCN(CCCN2c3ccccc3Sc3ccc(S(=O)(=O)N(C)C)cc32)CC1 [Thioproperazine dimesylate],-0.109
22,CN(C)CCOC(=O)C(c1ccccc1)C1(O)CCCC1 (configuration not stated) [Cyclopentolate hydrochloride],-0.332
23,Clc1cccc(Cl)c1NC1=NCCN1 [Clonidine hydrochloride],-0.0901
24,CCN(CC)CCc1nc(-c2ccccc2)no1 [Oxalamine citrate salt],-0.546
